Results from the supplement of paper PMC4166925.
± gives the standard deviation of the averaged measurements. The full ranking holds about 33,000 sequences; the median of “E-score (dimensionless, -0.5 to 0.5)” is about -0.046, and the highest 2% start at about 0.36. For the sample, the highest values were picked, then their nearest neighbours and some sequences at random.

Each sequence was assayed on T1, SpTbr T-box DNA-binding domain (GST fusion) (assay: PBM E-score of 8-mer (E-score (dimensionless, -0.5 to 0.5)); Tbr is Tbrain of the sea star Patiria miniata (Pm) or the sea urchin Strongylocentrotus purpuratus (Sp); higher = stronger binding preference). Conditions: the construct has about 5 more residues each side.
T1 sequence: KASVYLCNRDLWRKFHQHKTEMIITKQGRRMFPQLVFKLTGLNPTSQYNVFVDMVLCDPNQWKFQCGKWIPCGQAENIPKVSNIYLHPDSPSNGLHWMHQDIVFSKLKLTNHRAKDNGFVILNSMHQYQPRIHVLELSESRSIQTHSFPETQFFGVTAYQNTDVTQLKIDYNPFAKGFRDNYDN
Protocol: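 Universal protein-binding microarray (Agilent AMADID 016060, 60-bp probes with a 35-bp variable region) incubated with 200 nM GST-fused Strongylocentrotus purpuratus Tbr T-box DNA-binding domain (residues 362-554) in PBS pH 7.5. Scored for every ungapped 8-mer (given with its reverse complement) as E-score (range -0.5 to 0.5; >0.45 counts as bound) and Z-score of median probe intensity. Two replicate arrays (datasets 1 and 2).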
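Also: protein at 200 nM in PBS on universal double-stranded arrays.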

Row | Sequence | PBM E-score of 8-mer
1 | GCCACACA | 0.335 ± 0.0096
2 | AATTCACA | 0.297 ± 0.035
3 | TATATCAA | -0.174 ± 0.03
4 | CATAGAGA | -0.161 ± 0.012
5 | AACGTGCG | 0.32 ± 0.0051
6 | AGTTTCAT | -0.233 ± 0.01
7 | AGTGACAC | 0.435 ± 0.0092
8 | CACCTATC | 0.358 ± 0.012
9 | AACCTGGC | 0.0794 ± 0.017
10 | AATAACAC | 0.294 ± 0.062
11 | AGACCTCT | -0.281 ± 0.035
12 | CACCTTCC | 0.401 ± 0.014
13 | CAGAAGCC | -0.308 ± 0.064
14 | GGGGGTCA | 0.0604 ± 0.0046
15 | AATCTCAG | -0.0558 ± 0.035
16 | CTGGTGAC | 0.162 ± 0.074
17 | GACACATA | 0.359 ± 0.005
18 | AATCACAG | 0.06 ± 0.051
19 | ACTTCAAT | -0.0527 ± 0.032
20 | GGGGTCGA | -0.0352 ± 0.02
21 | CCCACTTC | 0.171 ± 0.018
22 | ACACCCCG | 0.35 ± 0.018

Row | Sequence | PBM E-score of 8-mer
23 | CTTACGCA | 0.0993 ± 0.0077
24 | CCCGCACC | 0.311 ± 0.036
25 | ACACCTGC | 0.4527 ± 0.0032
26 | ACTTACAC | 0.251 ± 0.075
27 | CGACACCC | 0.416 ± 0.028
28 | ACGTGTTC | 0.1884 ± 0.00041
29 | AAAGCGCT | 0.0608 ± 0.028
30 | CCCCTCGG | -0.255 ± 0.051
31 | ATTCGCAG | 0.33 ± 0.013
32 | GTGCCCCA | -0.0876 ± 0.0044
33 | GTTCAACA | -0.118 ± 0.054
34 | CGCGAACA | 0.36 ± 0.019
35 | AGTGTGAT | 0.4721 ± 0.0012
36 | TGTGAACA | 0.445 ± 0.0018
37 | AGGTGTAA | 0.475 ± 0.011
38 | CCGCACCA | 0.186 ± 0.032
39 | TGTCAACA | 0.4051 ± 0.0019
40 | CTGTGGAA | 0.061 ± 0.12
41 | GACCCGTA | -0.0138 ± 0.012
42 | CACCATAC | -0.065 ± 0.011
43 | ACCATTGA | 0.0727 ± 0.061
44 | CCGTACAA | -0.197 ± 0.0048

Row | Sequence | PBM E-score of 8-mer
45 | GACACATC | 0.363 ± 0.028
46 | CCTTCACG | 0.278 ± 0.019
47 | CGCGACAA | 0.309 ± 0.0049
48 | CCTTGCGA | 0.183 ± 0.056
49 | CCGTGAGA | 0.143 ± 0.015
50 | AAGGTGCG | 0.4522 ± 0.0011
51 | CTCGCACC | 0.451 ± 0.016
52 | ATGTCTAG | -0.0188 ± 0.02
53 | AAGAGGTA | -0.272 ± 0.035
54 | CCTAACAC | 0.4165 ± 0.0028
55 | TATCTCAA | -0.0883 ± 0.013
56 | GGTGCAAA | 0.3907 ± 0.0034
57 | GCGTGACA | 0.345 ± 0.023
58 | AGGTAAAA | -0.0157 ± 0.037
59 | GTAGATAA | -0.151 ± 0.039
60 | AAATCGTT | -0.0755 ± 0.038
61 | CGAGTATC | -0.139 ± 0.032
62 | GAGGTGAC | 0.429 ± 0.018
63 | TCTGTTAA | 0.131 ± 0.02
64 | CGCACCTA | 0.43 ± 0.0064
65 | ATCGCAAC | 0.232 ± 0.0099
66 | CGAGGGTA | -0.211 ± 0.033

Row | Sequence | PBM E-score of 8-mer
67 | ATTAACAG | 0.139 ± 0.014
68 | AGTCCAGG | -0.396 ± 0.039
69 | CCCATCAC | 0.189 ± 0.031
70 | AAACCGCG | 0.0876 ± 0.057
71 | CACCTCAC | 0.444 ± 0.012
72 | AACCTAGC | -0.0309 ± 0.0034
73 | GGACACCA | 0.183 ± 0.045
74 | GATCGCAA | 0.2797 ± 0.00053
75 | GGTCTCAC | 0.3458 ± 0.0029
76 | GTGTCAGA | 0.387 ± 0.023
77 | AGCACCCG | 0.257 ± 0.011
78 | GCGGTGTA | -0.122 ± 0.012
79 | ATACTTGG | -0.22 ± 0.046
80 | CTAATAGC | 0.0334 ± 0.069
81 | GGTCAGAC | -0.274 ± 0.051
82 | AACCTCTA | -0.187 ± 0.065
83 | GAACAGTA | 0.00048 ± 0.058
84 | ATTCACGG | 0.259 ± 0.00064
85 | TGAGCGCA | 0.00286 ± 0.049
86 | GACACTGA | 0.093 ± 0.019
87 | ACGCCTCA | 0.331 ± 0.01
88 | ACACCCTC | 0.402 ± 0.016

Row | Sequence | PBM E-score of 8-mer
89 | CTGTGAAG | 0.296 ± 0.027
90 | TACGCCTA | 0.0945 ± 0.018
91 | GTGCGTCA | 0.187 ± 0.009
92 | CTTGGAAC | -0.26 ± 0.046
93 | ATATCCAT | -0.037 ± 0.059
94 | GGTGTCAC | 0.475 ± 0.0052
95 | TCGTGAAA | 0.253 ± 0.054
96 | CGACCCGA | -0.0816 ± 0.051
97 | AGCATAGC | -0.135 ± 0.061
98 | AGGCTTGG | -0.225 ± 0.031
99 | ATTCCCAA | -0.227 ± 0.012
100 | GTTTACGA | 0.0241 ± 0.021
101 | GATCGCTA | 0.136 ± 0.022
102 | CGCGCGAC | 0.284 ± 0.015
103 | CGATCCGA | -0.0614 ± 0.036
104 | GACACCGC | 0.244 ± 0.061
105 | AGGCCCGC | -0.15 ± 0.036
106 | AGTGTCAG | 0.371 ± 0.0097
107 | GCGTGAAC | 0.456 ± 0.0075
108 | CTGCGTGA | 0.172 ± 0.033
109 | CCCGATAA | 0.0927 ± 0.11
110 | AAGGGTGT | 0.383 ± 0.015
